In the library only some 9.4% were active in any assay of this set; here they are far more common.
ALDH1A1 inh-1 – qHTS Assay for Inhibitors of Aldehyde Dehydrogenase 1 (ALDH1A1); Aldehyde dehydrogenase 1A1 (Homo sapiens), P00352; Potency, µM (highest dose often 75.3 µM), hits mostly inhibitors; hit rate 7.3% among 220,000; Purified ALDH1A1, NADH fluorescence, propionaldehyde substrate; active means well fitted inhibition curve with a large enough effect, not every such curve was filed as active; inconclusive means small, poorly fitted or top-dose-only effect, or another doubt; inactive means no such curve, though single readings can be large or run the other way
HTT aggregate – qHTS Multiplex Assay to Identify Dual Action Probes in a Cell Model of Huntington: Aggregate Formation (GFP) | PC12 HttQ103-GFP aggregates, Acumen cytometry, 40 h | Potency, µM (highest dose often 46.1 µM), usual class: inhibitors | hit rate 1.1% among 220,000; further: nearly all actives have a fitted effect of over 60% in size
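Steps: seed 1500 PC12 HTTQ103-GFP cells/well; add tebufenozide, 100 nM final; add compound titration; add ATPLite reagent; quantify GFP aggregates by laser scanning cytometry.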
HPGD block – qHTS Assay for Inhibitors of HPGD (15-Hydroxyprostaglandin Dehydrogenase). 15-hydroxyprostaglandin dehydrogenase [NAD(+)] (Homo sapiens), P15428. purified HPGD, NADH fluorescence kinetic, PGE2 substrate. Potency, µM, most hits filed as inhibitors. hit rate 4.3% among 150,000; active means well fitted inhibition curve with a large enough effect, not every such curve was filed as active; inconclusive means small, poorly fitted or top-dose-only effect, or another doubt; inactive means no such curve, though single readings can be large or run the other way
Target sequence (P15428 whole entry, looked up): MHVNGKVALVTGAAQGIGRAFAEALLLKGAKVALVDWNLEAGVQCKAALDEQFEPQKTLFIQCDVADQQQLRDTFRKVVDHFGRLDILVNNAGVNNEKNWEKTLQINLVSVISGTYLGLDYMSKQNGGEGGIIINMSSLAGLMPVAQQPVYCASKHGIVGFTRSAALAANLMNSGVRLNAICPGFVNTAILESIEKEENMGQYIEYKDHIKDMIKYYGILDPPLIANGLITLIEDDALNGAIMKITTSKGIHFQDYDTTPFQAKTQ
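20 nM HPGD preincubated 15 min at room temperature with compound in 50 mM Tris-HCl pH 8, 0.01% Tween 20. Started with 1 mM NAD+ and 30 uM prostaglandin E2; NADH fluorescence (360/450 nm) read 5 times over 30-s intervals, last minus first.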
IMPase cell inh – qHTS Assay for Identifying the Cell-Membrane Permeable IMPase Inhibitors; 120,000 tested, under 10 active; Inositol monophosphatase 1 (Rattus norvegicus), P97697; inhibition (IP1 accumulation), % at 46.1 µM; CHO-M1 cells, IP1 accumulation, HTRF TR-FRET ratio; active means well fitted curve in the direction sought with a large enough effect in the signal ratio, not every such curve was filed as active; inconclusive means small, poorly fitted or top-dose-only effect, or a change in a side signal; inactive means no such curve, though single readings can be large or run the other way; the % refers to the signal ratio;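 further: cells stimulated with carbachol in lithium chloride buffer; higher means more IMPase inhibition seen as more IP1 and lower FRET ratio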
Target sequence (P97697 whole entry, looked up): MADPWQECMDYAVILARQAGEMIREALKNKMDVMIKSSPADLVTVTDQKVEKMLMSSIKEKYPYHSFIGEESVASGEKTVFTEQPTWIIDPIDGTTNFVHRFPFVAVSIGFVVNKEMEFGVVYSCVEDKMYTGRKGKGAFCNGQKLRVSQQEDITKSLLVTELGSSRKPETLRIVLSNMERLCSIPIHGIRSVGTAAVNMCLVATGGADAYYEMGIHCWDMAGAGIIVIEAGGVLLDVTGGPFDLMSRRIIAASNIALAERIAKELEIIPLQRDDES
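Measured: the HTRF emission ratio (665/620 nm) plus the 620 nm donor channel, each fitted to the Hill equation to give AC50. Cells were CHO-M1 given compounds up to 46 uM and a 30 min carbachol stimulation at 37C.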
IMPase Li inh – qHTS Assay for Identifying the Cell-Membrane Permeable IMPase Inhibitors: Potentiation with Lithium; CHO-M1 cells, IP1 TR-FRET (IP-One), carbachol + lithium; Potency, µM (titrated, usually from 59.4 µM), most hits filed as inhibitors; hit rate 0.35% among 210,000; AID 1457, 2008;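 further: IP1 builds up when IMPase is blocked and the TR-FRET signal falls; nearly all actives have a fitted effect of over 50% in size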
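CHO-M1, 2000 cells/well, 16–30 h culture; cpd + low Li+, 30 min 37C; lysis with d2-IP1/Eu-anti-IP1 Ab, 10 min RT; TR-FRET 665/620 ratio and 620 channel; AC50 via Hill.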
HTT cytoprotect – qHTS Multiplex Assay to Identify Dual Action Probes in a Cell Model of Huntington: Cytoprotection (ATP). PC12 HTT-Q103 induced, cytoprotection, ATP luminescence, 40 h. Potency, µM (titrated, usually from 56.4 µM), actives largely listed as activators. hit rate 0.14% among 230,000. AID 1471, 2008; further: nearly all actives have a fitted effect of over 45% in size
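Quantitative HTS on tebufenozide-induced (100 nM) PC12 cells expressing HTTQ103 exon 1–GFP; compounds tested as a concentration series; survival measured via cellular ATP.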
ALDH1A1 inh-2 – Inhibitors of Aldehyde Dehydrogenase 1 (ALDH1A1): Followup Confirmation and Counterscreen; purified ALDH1A1, NADH fluorescence, propionaldehyde/NAD+; hit rate 90% among 90; Potency, µM (top dose mostly 57.1 µM), most hits filed as inhibitors; shares compounds with ALDH1A1 inh-1; calls by dose curve
A number is an active result; [ ] = dose if it differs, or a comment. Unless noted, the call rests on the fitted dose curve; in most records, active means well fitted curve in the direction sought with a large enough effect; inconclusive means small, poorly fitted or top-dose-only effect, or another doubt; inactive means no such curve, though single readings can be large; an effect the other way counts as inactive or inconclusive.

Cc1cccc(OCc2n[nH]c(=S)o2)c1 was read as ALDH1A1 inh-1 inconclusive, HTT aggregate inactive, HPGD block inactive, IMPase cell inh inactive, IMPase Li inh inactive and HTT cytoprotect inactive[10 µM].
Screening Cc1ccc(S(=O)(=O)N[C@H]2COC(=O)[C@@H](C)COC(=O)[C@H](C)NC(=O)C/C=C\[C@H]2C)cc1 returned ALDH1A1 inh-1 inactive[13.5 µM] and HTT cytoprotect inactive[10 µM].
Screening COC(=O)c1sccc1NC(=O)CSc1nnnn1-c1ccccc1C returned ALDH1A1 inh-1 0.56µM, HTT aggregate inactive, HPGD block inconclusive, IMPase cell inh inactive, IMPase Li inh inactive, HTT cytoprotect inactive and ALDH1A1 inh-2 0.79µM.
`Cc1cc(C)nc(NS(=O)(=O)c2ccc(NC(=O)c3ccc(S(=O)(=O)N4CC(C)OC(C)C4)cc3)cc2)n1` (configuration not stated) gave ALDH1A1 inh-1 inactive, HTT aggregate inactive, HPGD block inactive, IMPase cell inh inactive, IMPase Li inh inactive and HTT cytoprotect inactive[10 µM].
Screening CCOC(=O)N1CCN(Cc2nc3c(c(=O)n(C)c(=O)n3C)n2Cc2ccccc2C)CC1 returned ALDH1A1 inh-1 0.25µM, HTT aggregate inactive, HPGD block inactive, IMPase cell inh inactive, IMPase Li inh inactive, HTT cytoprotect inactive[0.074 µM] and ALDH1A1 inh-2 0.35µM.
`CCCN1C(=O)c2ccc(C(=O)Nc3nccs3)cc2C1=O` gave ALDH1A1 inh-1 0.28µM, HTT aggregate inactive, HPGD block inactive, IMPase cell inh inactive, IMPase Li inh inactive, HTT cytoprotect inactive and ALDH1A1 inh-2 0.4µM.
`COc1ccccc1NC(=O)CN1CCN(CC(=O)Nc2ccc3c(c2)OCCO3)CC1` gave ALDH1A1 inh-1 3.5µM, HTT aggregate inactive, HPGD block inactive, IMPase cell inh inactive, IMPase Li inh inactive, HTT cytoprotect inactive and ALDH1A1 inh-2 3.2µM.
For C1CCN2C[C@H]3C[C@H](CN4CCCCC34)C2C1 (some centres not stated) the results were ALDH1A1 inh-1 inactive, HPGD block inactive, IMPase Li inh inactive and HTT cytoprotect inactive.
Screening CC1=C(C(=O)OCC(C)C)C(c2cccs2)NC(=S)N1 (configuration not stated) returned ALDH1A1 inh-1 0.13µM, HTT aggregate inactive, IMPase cell inh inactive, HTT cytoprotect inactive[10 µM] and ALDH1A1 inh-2 0.25µM.
O=C(COc1ccc(Cl)cc1Cl)NNC(=S)NCc1ccco1 was read as ALDH1A1 inh-1 inactive, HTT aggregate inactive[9.22 µM], IMPase Li inh inactive and HTT cytoprotect inactive[10 µM].
For CCOC(=O)N1CCN(Cc2nc3c(c(=O)n(C)c(=O)n3C)n2CCC(C)C)CC1 the results were ALDH1A1 inh-1 0.22µM, HTT aggregate inactive, HPGD block inactive, IMPase cell inh inactive, IMPase Li inh inactive, HTT cytoprotect inactive and ALDH1A1 inh-2 0.18µM.
Screening CC(C)N1C(=O)S/C(=C/c2ccccc2OCc2ccc(C(=O)O)cc2)C1=O returned ALDH1A1 inh-1 inconclusive, HTT aggregate inactive, IMPase Li inh inactive and HTT cytoprotect inactive.
`Cc1nc2cnc(N3CCNCC3)nc2n(-c2ccccc2)c1=O` gave ALDH1A1 inh-1 inconclusive, HPGD block inconclusive, IMPase Li inh inactive and HTT cytoprotect inactive.
Screening COC(=O)C/C=C\[C@@H](C)[C@@H](/C=N\OCC[C@@H]1C=C[C@H](OC(C)=O)[C@H](COC(C)=O)O1)OC returned ALDH1A1 inh-1 inactive[13.5 µM] and HTT cytoprotect inactive[10 µM].
COC(=O)c1ccc(Oc2nc3c(c(=O)n(C)c(=O)n3C)n2CCC(C)C)cc1 was read as ALDH1A1 inh-1 0.045µM, HTT aggregate inactive, HPGD block inactive, IMPase cell inh inactive, IMPase Li inh inactive, HTT cytoprotect inactive and ALDH1A1 inh-2 0.1µM.
For CCCS(=O)(=O)c1c(S(=O)(=O)CCC)c2cc(C(C)(C)C)ccn2c1C(=O)c1ccccc1 the results were IMPase cell inh inactive.
`CN(Cc1ccccc1)Cc1nc2c(c(=O)n(C)c(=O)n2C)n1CCCc1ccccc1` gave ALDH1A1 inh-1 0.71µM, HTT aggregate inactive, HPGD block inactive, IMPase cell inh inactive, IMPase Li inh inactive, HTT cytoprotect inactive[0.074 µM] and ALDH1A1 inh-2 0.56µM.
Screening CCCN1C(=O)c2ccc(C(=O)Nc3cc(C)on3)cc2C1=O returned ALDH1A1 inh-1 0.4µM, HTT aggregate inactive, HPGD block inactive, IMPase cell inh inactive, IMPase Li inh inactive, HTT cytoprotect inactive[10 µM] and ALDH1A1 inh-2 0.79µM.
For CC1=C(C(=O)OCc2ccccc2)C(/C=C/c2ccccc2)NC(=S)N1 (configuration not stated) the results were ALDH1A1 inh-1 0.2µM, HTT aggregate inconclusive, HPGD block inactive, IMPase cell inh inactive, IMPase Li inh inactive, HTT cytoprotect inactive[10 µM] and ALDH1A1 inh-2 0.2µM.
`Cc1ccc(S(=O)(=O)N(C(=O)c2ccncc2)c2ccc3oc4c(c3c2)CCCC4)cc1[N+](=O)[O-]` gave ALDH1A1 inh-1 inconclusive, HTT aggregate inconclusive, HPGD block inactive, IMPase Li inh inactive and HTT cytoprotect inactive[10 µM].
`C=CCc1ccc(OCCCCN2CCC(C)CC2)c(OC)c1` gave ALDH1A1 inh-1 inactive, HTT aggregate inactive, HPGD block inactive, IMPase Li inh inactive and HTT cytoprotect inconclusive.
Screening COc1ccccc1N1C(=O)CC(Sc2nc(C)cc(C)n2)C1=O (configuration not stated) returned ALDH1A1 inh-1 inactive, HTT aggregate inactive, HPGD block inactive, IMPase cell inh inactive, IMPase Li inh inactive and HTT cytoprotect inconclusive.
Cc1ccc(Cn2c(CN3CCN(C(=O)c4ccco4)CC3)nc3c2c(=O)n(C)c(=O)n3C)cc1 was read as ALDH1A1 inh-1 0.16µM, HTT aggregate inconclusive, HPGD block inactive, IMPase cell inh inactive, IMPase Li inh inactive, HTT cytoprotect inactive[0.074 µM] and ALDH1A1 inh-2 0.5µM.
Screening O=P(O)(CCP(=O)(O)c1ccccc1)c1ccccc1 returned ALDH1A1 inh-1 inactive[13.5 µM], HPGD block inactive, IMPase Li inh inactive and HTT cytoprotect inactive[10 µM].
Screening C[C@H]1Cc2c(-c3ccccc3)nc3c(c2CO1)CN(C(=O)NCCc1c[nH]c2ccccc12)CC3 returned ALDH1A1 inh-1 inactive[13.5 µM], HPGD block inactive, IMPase Li inh inactive and HTT cytoprotect inactive[10 µM].
Screening COc1ccc(COC(=O)N/N=C2/C[C@@H](O)[C@@H](O)[C@@H]3[C@H]4C(=O)N(c5ccc(F)cc5F)C(=O)[C@@H]4CC[C@@H]23)cc1 returned ALDH1A1 inh-1 inactive[13.5 µM] and HTT cytoprotect inactive[10 µM].

Compound activity (PubChem)
